The structures appear in SMILES notation. Among all 330,000 compounds or so, about 590 (0.18%) were called active. Many of the other results were omitted from the sample, so actives are more common in it than they were. Unmarked numbers belong to inactive results.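 Rule for the calls: active = superoxide response under a set limit, about three screen SD below normal (cut at about 65% in these data); inactive = the rest.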

This test is described as follows: reduction of superoxide in aged yeast, primary screen, HTS (AID 2690).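 Note: yeast aged for seven days with compound at 30 °C before DHE staining; 100% = average MFI of all compound-treated wells on the plate with controls excluded.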 Particulars: S. cerevisiae aged cells, superoxide DHE fluorescence; at 10 µM; stronger effect = lower value.
With `CCOc1ccc2nc(Cl)c(C3CC(c4ccccc4)=NN3C(=O)c3cccs3)cc2c1` (stereo not drawn), the superoxide response (% of plate mean) is 75.7%.
To `Cc1c(NC(=O)c2coc(=O)c(Br)c2)c(=O)n(-c2ccccc2)n1C` belongs 96.5%; to `Cc1cc(OCc2cc(C(=O)NCc3cc(C(C)C)no3)no2)cc(C)c1Cl`, 111%; to `COC(=O)CNc1nc(Cl)nc(N2CCC(C)CC2)n1`, 51% (active).
With `O=C(O)C1CCN(S(=O)(=O)N2CCOCC2)CC1`, the superoxide response (% of plate mean) was 126%.
The same measure for `O=C(NNC(=O)c1cc(S(=O)(=O)N2CCCCC2)ccc1Cl)c1ccccc1O`: 95.4%; for `NS(=O)(=O)c1ccc(NC(=O)/C=C/c2ccccc2Cl)cc1`: 92.5%; for `CCCC(C)C(=O)OCC(=O)Nc1c(Br)cc(C)cc1Br` (stereo not drawn): 65.3% (active).
Regarding `Cc1ccc(-n2cnc3ncnc(-c4ccccc4)c32)cc1`, the superoxide response (% of plate mean) was 108%.
The same measure for `CC[C@@H]1CCCCc2ccccc2[C@@H](C(=O)C[C@H](O)CC(C)=O)OC1=O`: 98.3%.
To `COc1cccc(NC(=S)NCCCN2CCOCC2)c1` belongs 96.1%.
As for `Cc1ccccc1N1CCN(S(=O)(=O)c2ccc3ccccc3c2)CC1`, the superoxide response (% of plate mean) was 95.3%.
The same measure for `CCOc1ccccc1NC(=O)C1CCCN(C(=O)Nc2ccccc2)C1` (stereo not drawn): 92.4%; for `CN(C)C1=NC[C@H](Cc2ccccc2)N1CCc1ccc(F)cc1`: 98.7%.
As for `Clc1nc(NC2CCCC2)nc(N2CCOCC2)n1`, the superoxide response (% of plate mean) was 104%.
On to `CCc1ccccc1N(CC(=O)NCC1CCCO1)C(=O)CCC(=O)Nc1nccs1` (stereo not drawn), for which the superoxide response (% of plate mean) is 88%.
The same measure for `Cc1ccc(NC(=O)Cn2nc(C)c3ccccc3c2=O)c(C)c1`: 54.4% (active); for `Cc1csc2ncc(C(=O)N(Cc3ccccc3)c3ccccn3)c(=O)n12`: 92.8%; for `Cc1cc2c(C)nc(N/N=C/c3ccccc3)nc2o1`: 97.9%.
To `COC(=O)c1ccc(NC(=O)CSc2nncc3ccc(OC)c(OC)c23)cc1` belongs 119%; to `COc1ccc(Nc2nc(NCc3ccco3)nc(N/N=C/c3ccccc3Cl)n2)cc1`, 99.5%; to `COc1ccc(CNC(=O)C2CC(c3ccc(C(F)(F)F)cc3)=NO2)cc1` (stereo not drawn), 103%.
Consider `O=C(CCS(=O)(=O)c1ccc2c(c1)NC(=O)CS2)NCc1ccccc1Cl`, for which the superoxide response (% of plate mean) was 110%.
Regarding `CN1CCN(c2cc3c(cc2F)c(=O)c(C(=O)O)cn3CCF)CC1`, the superoxide response (% of plate mean) was 60.4% (active).
To `C/C(CC(=O)NC(C)(C)C)=N\NC(=O)c1ccco1` belongs 92.3%.
To `COc1ccc(/C=C/CN2CCCC(C(=O)c3cc(F)ccc3F)C2)cc1` (stereo not drawn) belongs 100%.
Turning to `CC(=O)c1ccc(N2CCN(C(=O)c3ccc4nc[nH]c4c3)CC2)cc1`, the superoxide response (% of plate mean) is 112%.
The same measure for `Cc1cccc2[nH]c(CN(C)C(=O)C3CCC(=O)N(CCc4ccccc4)C3)nc12` (stereo not drawn): 102%.
For the molecule `COc1ccc(CCNC(=O)c2ccccc2-c2ccccc2C(=O)O)cc1OC`, the superoxide response (% of plate mean) is 57.2% (active).
As to `O=c1c2cc([N+](=O)[O-])ccc2nc2n1CCC2`, the superoxide response (% of plate mean) is 108%.
For `Cc1ccc(S(=O)(=O)N(CC(=O)NCc2ccco2)c2ccccc2C)cc1`, the superoxide response (% of plate mean) is 111%.
With `Cc1ccc(OCC(=O)Nc2ccc(N3CCN(C(=O)c4ccco4)CC3)cc2)c(C)c1`, the superoxide response (% of plate mean) was 100%.
For the molecule `Cc1ccc(-c2nn(C(C)(C)C)c3ncnc(N)c23)cc1`, the superoxide response (% of plate mean) was 55.4% (active).
To `Cc1c(C(=O)OCC(=O)N(CCC#N)c2ccccc2)oc2c1ccc1ccccc12` belongs 86.3%; to `Cc1c(NC(=O)CN(C)CC(=O)Nc2ccc(F)c(F)c2F)c(=O)n(-c2ccccc2)n1C`, 91.2%.
Consider `Cc1ccc(NC(=O)CSCC(=O)N2CCOCC2)cc1`, for which the superoxide response (% of plate mean) is 98.5%.
Take `CCN(CC)c1nc(-c2ccccc2)cc(C(F)(F)F)c1C#N`: the superoxide response (% of plate mean) was 87%.
To `COc1ccc(-c2c(-c3cc(OC)cc(OC)c3)n(C)c3ccc(-c4ccn[nH]4)cc23)cc1` belongs 87%; to `CC(=O)NC1=NN(C(C)=O)C(C)(c2ccc(Cl)s2)S1` (stereo not drawn), 102%; to `COc1cc(-c2nnn(CC(=O)NCc3ccccc3)n2)cc(OC)c1OC`, 65.3% (active).
To `COc1cccc(N(Cc2nnc3n2CCCCC3)C(=O)Nc2ccccc2F)c1` belongs 107%; to `Cc1cc(C(F)F)n2nc(C(=O)Nc3ccc(S(=O)(=O)NC45CC6CC(CC(C6)C4)C5)cc3)nc2n1`, 62.8% (active).
The same measure for `COc1ccc(-c2cc(C(=O)N(C)Cc3ccc(OC)c(OC)c3OC)c3ccccc3n2)cc1OC`: 96.5%.

The values are drawn from PubChem BioAssay AID2690 (NMMLSC, 2010).
